In PubChem BioAssay:
Calls of active or inactive are those of the source. Unless noted, the rule behind the calls is not given here.

Tests used:
[1] = anti-His antibody binders, primary screen, artefact control for SMM control protein annotation, biochemical, small-molecule microarray, 635 nm fluorescence (AID 1128); details: anti-His Alexa647 antibody binding, higher = more signal;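 note: score merges feature fluorescence with signal-to-noise for each printed compound spot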
[2] = test system: Human papillomavirus type 1a E7 protein (residues 1-88); test: HPV1a E7 small-molecule binders, primary screen, biochemical, small-molecule microarray, residues 1-88, 635 nm (AID 1129); details: small-molecule microarray binding, fluorescence 635 nm; higher = more signal
[3] = biological target: Focal adhesion kinase 1 (Homo sapiens) (UniProt Q05397); test: small-molecule microarray binders of FAK, primary screen, biochemical, 635/667 nm fluorescence, BSA, DTT (AID 1130); details: PTK2 binding, 635 nm fluorescence, higher = more signal;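 note: composite of spot emission at 667 nm and signal to noise over triplicate slides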
Sequence of Focal adhesion kinase 1 (Homo sapiens) (Q05397 whole entry, looked up): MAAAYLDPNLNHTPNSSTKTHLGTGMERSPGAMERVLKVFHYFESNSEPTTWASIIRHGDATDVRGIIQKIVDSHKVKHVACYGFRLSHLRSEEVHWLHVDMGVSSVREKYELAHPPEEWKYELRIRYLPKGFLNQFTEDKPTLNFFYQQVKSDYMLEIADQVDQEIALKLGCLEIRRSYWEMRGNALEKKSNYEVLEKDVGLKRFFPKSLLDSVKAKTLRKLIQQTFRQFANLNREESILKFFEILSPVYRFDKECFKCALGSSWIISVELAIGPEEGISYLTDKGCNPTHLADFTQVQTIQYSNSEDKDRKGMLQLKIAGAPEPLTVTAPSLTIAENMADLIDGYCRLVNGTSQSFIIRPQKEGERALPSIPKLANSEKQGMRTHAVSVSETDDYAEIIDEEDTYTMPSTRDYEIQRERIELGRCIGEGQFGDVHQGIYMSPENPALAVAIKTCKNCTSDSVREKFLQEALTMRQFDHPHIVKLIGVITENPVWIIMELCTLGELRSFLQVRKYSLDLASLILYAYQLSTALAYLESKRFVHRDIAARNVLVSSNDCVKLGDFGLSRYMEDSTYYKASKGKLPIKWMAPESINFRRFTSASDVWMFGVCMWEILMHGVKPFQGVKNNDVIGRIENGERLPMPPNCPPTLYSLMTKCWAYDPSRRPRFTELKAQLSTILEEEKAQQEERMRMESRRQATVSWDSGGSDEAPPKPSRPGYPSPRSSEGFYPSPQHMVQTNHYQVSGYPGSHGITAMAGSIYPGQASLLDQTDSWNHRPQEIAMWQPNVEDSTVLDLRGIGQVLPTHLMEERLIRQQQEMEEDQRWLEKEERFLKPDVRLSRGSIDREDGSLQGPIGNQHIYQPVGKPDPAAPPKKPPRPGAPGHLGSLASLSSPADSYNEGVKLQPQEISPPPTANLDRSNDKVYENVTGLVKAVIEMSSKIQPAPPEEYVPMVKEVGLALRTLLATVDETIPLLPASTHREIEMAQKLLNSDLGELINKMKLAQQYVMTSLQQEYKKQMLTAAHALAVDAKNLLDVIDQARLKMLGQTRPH

[4] = test system: Fibrinogen (Alexa647-labelled); test: fibrinogen binders on compound microarrays, profiling panel, artefact control for SMM control-protein annotation, biochemical, small-molecule microarray, 635/667 nm fluorescence (AID 1131); details: fibrinogen-A647 binding fluorescence, higher = more signal;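 note: z-score merges 667 nm fluorescence with per-spot signal-to-noise over triplicate slides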
[5] = biological target: Follistatin (Homo sapiens) (UniProt P19883); test: follistatin binders on small-molecule microarrays, primary screen, biochemical, small-molecule microarray, 635/667 nm fluorescence (AID 1132); details: FST binding, 635 nm fluorescence, higher = more signal
Sequence of Follistatin (Homo sapiens) (P19883 whole entry, looked up): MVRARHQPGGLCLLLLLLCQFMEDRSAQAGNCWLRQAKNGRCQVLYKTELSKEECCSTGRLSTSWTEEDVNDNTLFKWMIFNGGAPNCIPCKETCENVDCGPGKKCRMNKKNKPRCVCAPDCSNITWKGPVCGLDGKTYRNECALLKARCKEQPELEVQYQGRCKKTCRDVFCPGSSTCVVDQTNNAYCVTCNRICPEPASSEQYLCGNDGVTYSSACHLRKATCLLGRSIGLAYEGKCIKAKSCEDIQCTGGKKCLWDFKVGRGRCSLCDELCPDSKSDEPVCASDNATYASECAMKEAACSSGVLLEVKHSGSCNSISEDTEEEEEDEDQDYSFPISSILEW

[6] = biological target: Fibroblast growth factor 2 (Homo sapiens) (UniProt P09038); test: FGF2 binders on small-molecule microarrays, primary screen, biochemical, small-molecule microarray, 635/667 nm fluorescence (AID 1133); details: small-molecule microarray binding, FGF2, fluorescence 635/667; higher = more signal
Sequence of Fibroblast growth factor 2 (Homo sapiens) (P09038 whole entry, looked up): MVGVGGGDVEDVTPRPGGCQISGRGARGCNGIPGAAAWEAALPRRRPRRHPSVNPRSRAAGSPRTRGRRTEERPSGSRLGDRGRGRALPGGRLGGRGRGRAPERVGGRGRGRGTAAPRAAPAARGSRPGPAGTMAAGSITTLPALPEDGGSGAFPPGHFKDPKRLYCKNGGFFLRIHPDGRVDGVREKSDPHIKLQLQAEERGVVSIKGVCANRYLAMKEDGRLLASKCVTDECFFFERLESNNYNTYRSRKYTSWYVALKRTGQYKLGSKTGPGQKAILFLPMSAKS

[7] = mitochondrial membrane potential change in A549 cells, profiling panel, cell-based, JC-1 fluorescence, basal, 24 h, 100 nL (AID 1138); details: higher = more signal;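 note: A549 lung adenocarcinoma cells under basal conditions with no added stimulus; test concentration not given here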
[8] = test system: Lefty1; test: Lefty1 binders on small-molecule microarrays, primary screen, biochemical, small-molecule microarray, 635/667 nm fluorescence (AID 1139); details: small-molecule microarray binding, fluorescence 635/667; higher = more signal
[9] = test system: wheat germ agglutinin (Triticum aestivum), Alexa647-labelled; test: wheat germ agglutinin binders on compound microarrays, profiling panel, artefact control for SMM control-protein annotation, biochemical, small-molecule microarray, 635/667 nm fluorescence (AID 1140); details: WGA-A647 binding, 635 nm fluorescence, higher = more signal;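 note: score merges 667 nm feature emission with signal to noise over triplicate slides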
[10] = biological target: Luciferin 4-monooxygenase (Photinus pyralis) (UniProt P08659); test: firefly luciferase enzyme inhibitors, primary screen, biochemical, luminescence, purified enzyme, 2006 set (AID 1141); details: SteadyGlo luminescence, 30 min, higher = more signal, called active from +8 up or from −8 down;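 note: cell-free assay with purified firefly luciferase at 100 ng per well in PBS; test concentration not given here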
Sequence of Luciferin 4-monooxygenase (Photinus pyralis) (P08659 whole entry, looked up): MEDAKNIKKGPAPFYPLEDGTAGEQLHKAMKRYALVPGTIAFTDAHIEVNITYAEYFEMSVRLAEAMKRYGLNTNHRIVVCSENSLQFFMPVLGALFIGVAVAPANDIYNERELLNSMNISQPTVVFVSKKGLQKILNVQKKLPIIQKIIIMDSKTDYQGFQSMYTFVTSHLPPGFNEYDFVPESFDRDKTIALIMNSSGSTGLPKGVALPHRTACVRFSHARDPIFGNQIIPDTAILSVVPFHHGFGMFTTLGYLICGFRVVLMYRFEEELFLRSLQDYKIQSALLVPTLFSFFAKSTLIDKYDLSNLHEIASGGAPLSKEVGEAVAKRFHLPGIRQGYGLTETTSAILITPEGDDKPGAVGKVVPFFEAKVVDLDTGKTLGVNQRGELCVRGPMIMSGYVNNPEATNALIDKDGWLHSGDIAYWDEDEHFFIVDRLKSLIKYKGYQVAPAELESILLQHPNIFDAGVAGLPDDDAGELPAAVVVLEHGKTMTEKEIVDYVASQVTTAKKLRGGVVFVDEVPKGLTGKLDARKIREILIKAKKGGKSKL

[11] = test system: Wnt5a (protein binding on small-molecule microarray); test: Wnt5a binders on small-molecule microarray, primary screen, biophysical, 635/667 nm fluorescence (AID 1142); details: 635 nm fluorescence, higher = more signal;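 note: fluorescence read at 667 nm with signal to noise per printed feature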
[12] = cell viability in Huh7 cells, primary screen, cytotoxicity control for HCV replication inhibitor project, CellTiter-Glo luminescence, basal, 48 h (AID 1143); details: Huh7 HCV replicon, higher = more signal, called active from +8 up or from −8 down;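 note: Huh7 hepatoma cells carrying a hepatitis C replication reporter with no stimulus; test concentration not given here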
[13] = P. aeruginosa biofilm formation inhibitors, primary screen, PAO1 strain, BacTiter-Glo luminescence, LB-PBS (AID 1144); details: 12 h, higher = more signal
[14] = CREB reporter modulators without forskolin, primary screen, cell-based, PC12, CRE-LacZ reporter, unstimulated (AID 1145); details: no forskolin, luminescence, 4.5 h, higher = more signal, called active from +8 up or from −8 down
[15] = CREB reporter modulators under forskolin, primary screen, cell-based, PC12, CRE-LacZ reporter, forskolin-stimulated (AID 1146); details: luminescence, 4.5 h, higher = more signal, called active from +8 up or from −8 down;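 note: PC12 cells with 6xCRE LacZ reporter stimulated by forskolin 10 µM; beta-galactosidase reporter signal reflecting CREB driven transcription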
[16] = biological target: Streptavidin (Streptomyces avidinii) (UniProt P22629); test: streptavidin binders on small-molecule microarray, primary screen, artefact control for SMM compound annotation, biophysical, 635/667 nm fluorescence (AID 1147); details: streptavidin binding, higher = more signal;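 note: signal reflects streptavidin binding to arrayed compounds as a control protein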
Sequence of Streptavidin (Streptomyces avidinii) (P22629 whole entry, looked up): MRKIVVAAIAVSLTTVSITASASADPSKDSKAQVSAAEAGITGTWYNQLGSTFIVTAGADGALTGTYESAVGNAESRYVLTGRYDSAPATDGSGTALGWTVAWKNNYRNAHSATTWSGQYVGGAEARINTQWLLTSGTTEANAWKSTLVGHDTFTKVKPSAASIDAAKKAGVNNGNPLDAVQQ

[17] = small-molecule binders of probe aInhba, primary screen, biochemical, small-molecule microarray, 635/667 nm fluorescence (AID 1148); details: higher = more signal;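 note: score merges 667nm spot fluorescence with signal-to-noise for antibody binding to printed compounds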
[18] = biological target: Torsin-1A (Homo sapiens) (UniProt O14656); test: torsin A binders from cell lysate, primary screen, small-molecule microarray, wild-type, 635/667 nm (AID 1149); details: COS7 hTOR1A-WT lysate, 635 nm fluorescence, higher = more signal
Sequence of Torsin-1A (Homo sapiens) (O14656 whole entry, looked up): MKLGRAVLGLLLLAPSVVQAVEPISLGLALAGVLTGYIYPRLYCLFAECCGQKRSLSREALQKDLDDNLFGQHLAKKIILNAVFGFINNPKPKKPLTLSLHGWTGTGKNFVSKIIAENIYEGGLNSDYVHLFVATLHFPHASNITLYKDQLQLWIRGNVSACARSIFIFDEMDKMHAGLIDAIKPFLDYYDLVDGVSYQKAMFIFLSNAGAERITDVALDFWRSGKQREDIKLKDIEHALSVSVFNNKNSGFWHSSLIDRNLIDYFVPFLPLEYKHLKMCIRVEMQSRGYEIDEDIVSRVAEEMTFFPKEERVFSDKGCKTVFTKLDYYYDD

[19] = biological target: Torsin-1A (Homo sapiens) (UniProt O14656); test: small-molecule binders of mutant TOR1A in lysate, primary screen, cell lysate, small-molecule microarray, COS7 lysate, 635/667 nm fluorescence (AID 1150); details: COS7 hTOR1A mutant lysate, 635 nm fluorescence, higher = more signal;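 note: score pools 667 nm emission and signal to noise measuring lysate protein binding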
[20] = test system: Sonic hedgehog protein (Shh); test: small-molecule binders of Shh protein, primary screen, biochemical, small-molecule microarray, 635/667 nm fluorescence (AID 1151); details: small-molecule microarray binding, 635 nm fluorescence; higher = more signal;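 note: Shh protein binding to compounds spotted on small-molecule microarray slides; score combines spot fluorescence intensity with signal-to-noise across triplicate slides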

| Structure (SMILES) | composite z-score [1] | composite z-score [2] | composite z-score [3] | composite z-score [4] | composite z-score [5] | composite z-score [6] | z-score [7] | composite z-score [8] | composite z-score [9] | z-score [10] | composite z-score [11] | z-score [12] | z-score [13] | z-score [14] | z-score [15] | composite z-score [16] | composite z-score [17] | composite z-score [18] | composite z-score [19] | composite z-score [20] |
| --- | --- | --- | --- | --- | --- | --- | --- | --- | --- | --- | --- | --- | --- | --- | --- | --- | --- | --- | --- | --- |
| [N-]=[N+]=Nc1ccccc1C[C@]1(C(=O)O)N=C(c2ccc(OCCCO)cc2)O[C@H]1c1ccccc1N=[N+]=[N-] | 1.45 | 1.21 | 0.507 | 0.986 | 0.945 | 0.0923 | 0.64 | -0.676 | 1.25 | -5.36 (inactive) | 0.0284 | -1.26 (inactive) | 0.0243 (inactive) | 0.274 (inactive) | -1.65 (inactive) | 1.58 | 0.362 | 0.327 | 0.241 | -0.0242 |
| COCCCNC(=O)[C@@]1(Sc2ccc(C)cc2)CC(=O)N(Cc2ccccc2Cl)[C@@H]1c1ccc(CO)cc1I | 1.32 | -0.943 | 0.345 | -1.49 | -0.242 | -0.765 | 0.919 | -0.959 | -0.691 | -0.181 (inactive) | -0.509 | -1.35 (inactive) | 0.241 (inactive) | -0.168 (inactive) | 1.68 (inactive) | -0.768 | -0.128 | -1.03 | -0.213 | -0.519 |
| O=C1OCC=C[C@H]2OC34C=CCN(c5ccc6ccccc6c5)C(=O)[C@H]3N(CCCCCO)C(=O)[C@@H]4[C@@H]12 (stereo not given in full) | 0.0997 | -0.381 | 1.05 | -0.639 | -1.38 | -1.42 | -0.164 | -1.23 | 0.129 | -0.397 (inactive) | -0.137 | 0.234 (inactive) | 0.494 (inactive) | 0.724 (inactive) | 0.0532 (inactive) | -0.884 | -0.0963 | -1.92 | -1.41 | -0.968 |
| COC(=O)C(CC#Cc1ccc2c(c1)[C@]1(C(=O)N2)[C@H](c2ccc(OCCO)cc2)N2[C@H](c3ccccc3)[C@H](c3ccccc3)OC(=O)[C@H]2[C@@H]1C(=O)N1CCN(c2ncccn2)CC1)C(=O)OC | 1.92 | 1.21 | -0.528 | 0.993 | 1.37 | 1.35 | -1.56 | 0.857 | 1.04 | -0.195 (inactive) | 0.419 | -0.339 (inactive) | -0.961 (inactive) | -0.554 (inactive) | 1.27 (inactive) | 0.862 | 0.306 | 0.272 | 0.666 | 1.2 |
| COc1ccc(C(O)C2C=CC3C(=O)N(c4ccccc4)C(=O)C3N2Nc2ccccc2F)cc1 (stereo not given) | 2.35 | 1.18 | 0.616 | 0.918 | 0.244 | -0.276 | -0.652 | -0.2 | 0.265 | 1.31 (inactive) | 0.0178 | -0.0475 (inactive) | -0.749 (inactive) | -0.228 (inactive) | 0.604 (inactive) | 0.316 | 1.52 | 0.216 | 0.732 | 0.379 |
| O=C1[C@@]23C=C(Br)[C@H](C[C@@H]2COC3)[C@@]12CO2 | 0.192 | 0.247 | 0.0493 | 0.161 | 0.397 | 0.423 | -0.0605 | 0.414 | 0.0439 | 0.44 (inactive) | 0.731 | 0.762 (inactive) | 0.461 (inactive) | -0.329 (inactive) | 2.56 (inactive) | -0.129 | -0.0986 | 0.283 | 0.276 | 0.497 |
